The list is not random: actives were taken first. Their share in the collection is about 7.3%.
FLuc modulator: firefly luciferase modulation, counter-screen for miR-21 project | purified FLuc, Km substrates, luminescence inhibition | Potency, µM (titrated, usually from 57.5 µM), most hits filed as inhibitors | 360,000 tested, 6.9% active | AID 588342; further: nearly all actives have a fitted effect of over 55% in size
Target sequence (P08659 whole entry, looked up): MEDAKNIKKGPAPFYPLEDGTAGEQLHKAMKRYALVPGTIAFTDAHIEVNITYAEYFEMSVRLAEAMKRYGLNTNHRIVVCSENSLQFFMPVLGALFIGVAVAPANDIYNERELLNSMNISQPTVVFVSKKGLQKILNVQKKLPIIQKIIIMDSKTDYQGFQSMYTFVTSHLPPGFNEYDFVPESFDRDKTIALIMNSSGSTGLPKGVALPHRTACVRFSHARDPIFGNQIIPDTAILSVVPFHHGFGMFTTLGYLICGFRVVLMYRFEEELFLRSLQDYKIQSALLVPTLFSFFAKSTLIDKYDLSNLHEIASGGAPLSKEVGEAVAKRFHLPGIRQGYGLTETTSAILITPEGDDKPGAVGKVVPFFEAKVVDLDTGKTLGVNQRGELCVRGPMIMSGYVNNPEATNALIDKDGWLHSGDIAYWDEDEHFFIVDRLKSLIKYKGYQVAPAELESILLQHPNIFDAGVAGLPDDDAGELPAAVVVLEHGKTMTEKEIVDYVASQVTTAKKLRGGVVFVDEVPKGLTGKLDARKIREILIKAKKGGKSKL
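Purified P. pyralis luciferase (10nM final) with 10uM D-luciferin and 10uM ATP (Km levels) in 50mM Tris acetate pH 7.5, 10mM Mg acetate, 0.01% Tween-20, 0.05% BSA; qHTS 6-point titration, ~60 µM downward; luminescence read.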
uPA surface inh: inhibitors of cell surface uPA generation. cell surface uPA generation assay, qHTS. 330,000 tested, 0.31% active. Potency, µM (series often up to 38.3 µM), usual class: inhibitors. AID 540303; active means well fitted inhibition curve with a large enough effect; inconclusive means small, poorly fitted or top-dose-only effect; inactive means no such curve, though single readings can be large or run the other way; tested in mouse RAW 264.7 cells; further: nearly all actives have a fitted effect of over 55% in size
Rab9 prom act: Rab9 promoter activation. Huh7 Rab9 promoter-luciferase reporter, luminescence, 24 h. Potency, µM (top dose mostly 9.22 µM), most hits filed as activators. 320,000 tested, 2.8% active. AID 485297; further: nearly all actives have a fitted effect of over 60% in size
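Huh7 cells stably carrying Rab9 promoter–luciferase reporter, plated 1500 cells/well, compound added after 2 h and incubated 24 h at 37 °C; luciferase luminescence then read after 10 min with detection reagent.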
SMN2 splice up: increases expression of the SMN2 splice variant; 210,000 tested, 2.8% active; Potency, µM (highest dose often 46.1 µM), most hits filed as activators; HEK293 SMN2-luciferase splicing reporter, luminescence, 30-36 h; AID 1458; further: nearly all actives have a fitted effect of over 55% in size
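qHTS luciferase splicing reporter: luminescence rises when SMN2 exon 7 is included in transfected HEK293 cells. Compound exposure lasted 30-36 h at 37C, with 4.5 mM final sodium butyrate as control, followed by a ONE-Glo read.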
NPC1 promoter act: NPC1 promoter activation. Huh7 NPC1 promoter luciferase reporter, 24 h. Potency, µM (highest dose often 9.22 µM), actives largely listed as activators. 320,000 tested, 2.4% active; further: nearly all actives have a fitted effect of over 60% in size
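Quantitative HTS used a cell-based reporter: Huh7 cells stably bearing the NPC1 promoter upstream of luciferase were treated with compounds for 24 h, and promoter activation was read as luminescence.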
ELG1 genotox: genotoxicity induction in ELG1-luciferase HEK293T cells. HEK293T ELG1-luciferase reporter, luminescence, 16 h. Potency, µM (highest dose often 46 µM), actives largely listed as activators. 330,000 tested, 1.3% active. AID 504466; further: nearly all actives have a fitted effect of over 60% in size
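Cells (2,000/well) expressing the ELG1-luciferase fusion are dosed by pin tool and kept 16 hr at 37 °C, 5% CO2. Signal comes from ONE-Glo luciferase reagent after 30 min at room temperature.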
A number is an active result. Unless noted, the call rests on the fitted dose curve; in most records, active means well fitted curve in the direction sought with a large enough effect; inconclusive means small, poorly fitted or top-dose-only effect, or another doubt; inactive means no such curve, though single readings can be large; an effect the other way counts as inactive or inconclusive.

`Cc1ccc(N=c2sc(C)c(C)n2C)cc1` gave FLuc modulator 21µM, uPA surface inh inactive, Rab9 prom act inconclusive, SMN2 splice up inconclusive, NPC1 promoter act inconclusive and ELG1 genotox inconclusive.
C/C(=N/NC(=O)c1ccccc1)C(=O)O was read as FLuc modulator 3.4µM, uPA surface inh inactive, Rab9 prom act 3.5µM, NPC1 promoter act 3.5µM and ELG1 genotox inconclusive.
For Cc1cc(OCc2nc3ccccc3s2)ccc1N the results were FLuc modulator 1.5µM, uPA surface inh inactive, Rab9 prom act 0.56µM, NPC1 promoter act 1µM and ELG1 genotox 2.9µM.
`Cc1occc1C(=O)Nc1cccc(/C=C/C(=O)O)c1` gave uPA surface inh inactive.
Screening Cc1cc(C)c2[nH]c(C(=O)Nc3ccc4c(c3)OCO4)cc2c1 returned FLuc modulator 12µM, uPA surface inh inactive, Rab9 prom act inconclusive, NPC1 promoter act inconclusive and ELG1 genotox inactive.
`Cc1ccc(-c2cc(C(=O)O)c3ccccc3n2)s1` gave FLuc modulator 2.7µM, uPA surface inh inconclusive, Rab9 prom act inactive, NPC1 promoter act inactive and ELG1 genotox inconclusive.
`CC/C(=N\Nc1ccccc1[N+](=O)[O-])c1ccc(O)cc1` gave FLuc modulator 27µM, uPA surface inh inactive, Rab9 prom act inactive, NPC1 promoter act inactive and ELG1 genotox inactive.
`COc1cc(NC(=O)CC2C(=O)N(c3cccc(C)c3)C(=O)N2Cc2ccc(F)cc2)cc(OC)c1` (stereo not given) gave FLuc modulator inactive.
COc1cccc(C(=O)OCC(=O)NCCc2ccccc2)c1OC was read as FLuc modulator inactive, uPA surface inh inactive, Rab9 prom act inactive, SMN2 splice up inactive, NPC1 promoter act inactive and ELG1 genotox inactive.
CCn1c(COc2ccc(C)cc2)nc2ccccc21 was read as FLuc modulator 8.5µM, uPA surface inh inactive, Rab9 prom act 2.8µM, NPC1 promoter act inconclusive and ELG1 genotox inactive.
CCNC(=S)NNC(=O)c1cc(-c2cccnc2)nc2ccccc12 was read as FLuc modulator 9.5µM, uPA surface inh inactive, Rab9 prom act inactive, SMN2 splice up inactive, NPC1 promoter act inactive and ELG1 genotox inactive.
Screening O=C(/C=C/c1ccccc1)NNC1=NS(=O)(=O)c2ccccc21 returned FLuc modulator 24µM, uPA surface inh inactive, Rab9 prom act inactive, NPC1 promoter act inactive and ELG1 genotox inactive.
Screening CN(C)/N=C/C=C1\CCC/C(=C\c2ccc(F)c(F)c2)C1=O returned FLuc modulator 21µM, uPA surface inh inactive, Rab9 prom act inactive, SMN2 splice up inactive, NPC1 promoter act inactive and ELG1 genotox inactive.
`COc1ccccc1C(=O)Nc1cc2ccccc2oc1=O` gave FLuc modulator inconclusive, uPA surface inh inactive, Rab9 prom act 4µM, SMN2 splice up inconclusive, NPC1 promoter act 5.6µM and ELG1 genotox 2.8µM.
For O=C(Nc1ccccc1)OC1CC2CC1C1CCCC21 (stereo not given) the results were FLuc modulator 7.6µM, uPA surface inh inactive, Rab9 prom act 2.5µM, NPC1 promoter act inconclusive and ELG1 genotox inconclusive.
COc1ccc(C(=O)Nc2cc(C(=O)O)cc(C(=O)O)c2)cc1Cl was read as FLuc modulator inactive, uPA surface inh inactive, Rab9 prom act inactive, SMN2 splice up inactive, NPC1 promoter act inactive and ELG1 genotox inactive.
CCN(CC)CCCC(C)n1c(-c2ccccc2)nc2c(NC3CCCCC3)nc(C)nc21 (stereo not given) was read as SMN2 splice up inactive.
`O=C(Nc1nc2c(s1)CCCC2)c1cccs1` gave FLuc modulator 1.1µM, uPA surface inh inactive, Rab9 prom act 0.71µM, SMN2 splice up 3.2µM, NPC1 promoter act 2.8µM and ELG1 genotox inconclusive.
Screening COc1cc(OC)cc(C(=O)NCC2CCCN(C(=O)c3oc(C)cc3C)C2)c1 (stereo not given) returned FLuc modulator inactive, uPA surface inh inactive, Rab9 prom act inactive, NPC1 promoter act inconclusive and ELG1 genotox inactive.
`Cc1cc(C)cc(-n2nnc(-c3nc(-c4ccc5c(c4)OCO5)no3)c2C)c1` gave FLuc modulator inactive.
O=C(c1cc(S(=O)(=O)N2CCCC2)c[nH]1)N1CCN(c2cccc(Cl)c2)CC1 was read as FLuc modulator inactive.
`O=C(O/N=C(\c1ccccc1)c1ccccn1)c1ccc(Cl)c(Cl)c1` gave FLuc modulator inactive, uPA surface inh inactive, Rab9 prom act inactive, SMN2 splice up inactive, NPC1 promoter act inactive and ELG1 genotox inactive.
Screening Cc1nc(-c2ccc(S(=O)(=O)N3CCN(c4ccccc4F)CC3)cc2)co1 returned FLuc modulator inactive.
`O=C(Nc1cccs1)NC1CCCC1` gave FLuc modulator inactive, uPA surface inh inactive, Rab9 prom act inactive, SMN2 splice up inactive, NPC1 promoter act inactive and ELG1 genotox inactive.
`O=C1c2ccccc2C(=O)N1c1nccs1` gave uPA surface inh inactive.
`Cc1ccc(-n2cc(CNC(C)Cn3cncn3)c(-c3ccc(F)cc3)n2)cc1` (stereo not given) gave FLuc modulator 17µM, uPA surface inh inactive, Rab9 prom act inactive, SMN2 splice up inactive, NPC1 promoter act inactive and ELG1 genotox inactive.
For O=C(c1cc(-c2ccc(Cl)cc2)on1)N1CCCCCC1 the results were FLuc modulator 1.9µM, Rab9 prom act 1.1µM, NPC1 promoter act 0.79µM and ELG1 genotox 4.6µM.
`Cc1ccsc1/C=N/Nc1nc(Cl)c(Cl)cc1Cl` gave FLuc modulator inconclusive, uPA surface inh inactive, Rab9 prom act inactive, SMN2 splice up inconclusive, NPC1 promoter act inactive and ELG1 genotox inactive.
CCN=C1S/C(=C\c2ccc(-c3cccc(C(=O)O)c3)o2)C(=O)N1CC was read as FLuc modulator 0.757µM, uPA surface inh inactive, Rab9 prom act 0.398µM, SMN2 splice up 3.55µM, NPC1 promoter act 0.631µM and ELG1 genotox 1.64µM.
COC(=O)c1cc2oc(C)cc2n1Cc1ccc(Br)cc1F was read as FLuc modulator inactive and SMN2 splice up inactive.
For COc1cc(-c2noc(C)c2-c2ccc(N(C)C)nc2)cc(OC)c1OC the results were FLuc modulator inactive, uPA surface inh inactive, Rab9 prom act inactive, NPC1 promoter act inactive and ELG1 genotox inconclusive.
C=CCn1c(SCC(=O)Nc2ccc(-c3nc4ccc(C)cc4s3)cc2)nnc1-c1ccccc1 was read as FLuc modulator 2.4µM, uPA surface inh inactive, Rab9 prom act 0.5µM, SMN2 splice up 0.79µM, NPC1 promoter act inconclusive and ELG1 genotox inconclusive.
COCCN1CCN(C(=O)c2cc(COc3ccc(Cl)cc3OC)on2)CC1 was read as FLuc modulator 10.7µM, uPA surface inh inactive, Rab9 prom act 3.16µM, NPC1 promoter act inconclusive and ELG1 genotox 20.6µM.
Screening Cc1ccc(Cn2ncc(Cl)c(Cl)c2=O)cc1 returned FLuc modulator inactive, uPA surface inh inactive, Rab9 prom act inactive, SMN2 splice up inconclusive, NPC1 promoter act inactive and ELG1 genotox inactive.
Screening COc1ccc(CCn2c(=O)c3cccnc3n(CC(=O)Nc3cccc(C)c3)c2=O)cc1OC returned FLuc modulator inactive and SMN2 splice up inactive.

Compound activity from PubChem.
